Tgondii IFNg: T. gondii growth inhibition with IFN-gamma, primary screen, cell-based | Toxoplasma gondii growth in IFN-gamma-treated host cells; hits give low values | activity change, negative = inhibition, % (test concentration not listed) | 69,000 compounds, 3.8% hits; in the data active = activity change below about -70%, passing the limit was not always enough;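 also: host cells are HeLa cells infected with Toxoplasma gondii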
Numbers without * were called inactive. The sample as a whole holds a higher share of hits than the screen did.

SMILES	Tgondii IFNg
c1ccc(-c2nnc3n2C2(CCCCC2)Cc2ccccc2-3)cc1	-65.6
Fc1ccc(-n2cc(C3Nc4ccccc4CO3)cn2)cc1 (configuration not stated)	168.5
CC(C)Cc1cc(C(=O)NCc2cnn3ccccc23)n(C)n1	-33.7
CCn1c(Cc2ccccc2)nnc1SCc1nnc(-c2ccccc2)o1	-2.7
O=C(Nc1ccccc1-c1ccccc1)c1ccc2c(c1)[nH]c(=O)n2C1CCCC1	-92.3*
Cc1nc(C)c(S(=O)(=O)NC(CCN2CCCCC2)c2ccccc2)s1 (configuration not stated)	6.9
CCOc1c2ccccc2nc2ccccc12	-123.1*
c1ccc(C2NCCc3[nH]cnc32)c(Cn2cccn2)c1 (configuration not stated)	-3.0
Cc1ccc(NC(=O)c2nnn(Cc3nc(-c4ccc(OC(C)C)cc4)oc3C)c2C)cc1Cl	84.6
COc1ccc(NS(=O)(=O)c2ccc(NC(=O)c3cc4ccccc4o3)cc2)cc1	-70.5*
COc1cccc(C(=O)NCCc2csc(-c3ccc(F)cc3)n2)c1	-68.3
CN1C[C@@H]2CC[C@H](CC1=O)N2C(=O)c1cc2ccccc2[nH]c1=O	-42.5
CCOC(=O)c1c(C)nc2ccc(Cl)cc2c1-c1ccccc1	-4.5
Cc1[nH]nc(CCC(=O)N2CCCC(c3ccn[nH]3)C2)c1C (configuration not stated)	-37.2
COc1ccc(NC(=O)CSCC(=O)O)cn1	-7.2
Cc1cc2ccccc2n1CCC(=O)N(C)CCc1ccccn1	-2.9
CCOc1ccccc1NC(=O)C(=O)NCCc1csc(-c2ccc(Cl)cc2)n1	-51.4
CCOCC(=O)N1Cc2nnn(C)c2C(COCc2ccccc2)C1 (configuration not stated)	-7.8
O=C(CCC1CCCC1)N1CCc2c([nH]c3ccccc23)C1c1cccnc1 (configuration not stated)	103.9
COc1ccc(CNc2nc(-c3nnc(-c4ccc(Cl)cc4)o3)nc3ccccc23)cc1	77.0
O=C(CCCCCN1C(=O)c2cccc3cccc(c23)C1=O)NO	-84.0*
CCO[C@@H]1CO[C@@]2(CCCN(C(=O)c3ccncn3)C2)C1	-12.6
CNC(=O)c1cccc2cc(Oc3ccnc4cc(OCC5(N)CC5)c(OC)cc34)ccc12	-8.1
Cc1nc(N)nc(C)c1CCC(=O)Nc1ccc2c(c1)CN(Cc1ccccc1)C2	-1.3
Fc1ccc(C(c2ccccc2)(c2ccccc2F)n2ccnc2)cc1 (configuration not stated)	-70.9*
SMILES	Tgondii IFNg
CCN1c2cc(C)ccc2-n2cccc2C12CCN(C(=O)Nc1cc(C)cc(C)c1)CC2	-28.2
COc1cccc(-n2cc(CN(C)Cc3cc(F)ccc3F)cn2)c1	10.9
O=C(Cn1ncc2c(N3CCCC3)ncnc21)Nc1ccc2c(c1)OCCO2	58.3
COc1ccc(NC(=O)c2c(O)c3ccccc3[nH]c2=O)cc1	178.5
CCc1ccc(S(=O)(=O)N2CCC3(CC2)CC(Nc2cccc(OC)c2)CO3)cc1 (configuration not stated)	-1.1
O=C(NCCCN1CCc2ccccc2C1)c1nc(Nc2ccc(F)cc2)c2ccccc2n1	-8.6
O=C(Cn1ncc2c(N3CCCCC3)ncnc21)NCc1ccccc1	-91.8*
COc1nc(OC)nc(-c2c[nH]c3ccc(C)cc23)n1	-87.0*
Cc1nn(Cc2nc(-c3ccc(NC(=O)C4CCC4)cc3)oc2C)c(C)c1C	14.5
Cc1cc(C(F)(F)F)nc(SCC(=O)NCC(C)n2nc(C)c(C)c2C)n1 (configuration not stated)	6.3
CCCn1cc(CNC(=O)c2cccc(CC3CCNCC3)c2)cn1	-6.4
Cc1ccc2[nH]c(CCC(=O)N3CCOC(C(F)(F)F)C3)nc2c1C (configuration not stated)	-4.7
Cc1noc(C)c1C1CCCN1C(=O)Cn1nc(C(F)(F)F)cc1C (configuration not stated)	4.7
CNC(=S)N1N=C(c2c(-c3ccccc3)c3cc(Cl)ccc3[nH]c2=O)CC1c1ccccc1 (configuration not stated)	156.0

High-throughput results from PubChem BioAssay.
